Several values for one entry are separate records, joined by “and”; a condition that tells them apart may be missing. Equal values may be shown once. Inconclusive results are not listed. Activity calls are given as the source filed them.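 How the source made its calls, unless noted: active means normalized viability below 100% at a tested concentration; inactive means the rest.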
Key:
[1] = viability loss in pontine glioma line – cell-based, SU-DIPG-XVII, MIPE5.0, CellTiter-Glo, qHTS, dose response (AID 1347060; cut-off not given, nearly all actives have AC50 up to about 26 µM;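 on AC50: cells exposed to compound for 48 hours before viability readout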); conditions: CellTiter-Glo ATP luminescence
[2] = viability loss in pontine glioma line – cell-based, SU-DIPG-XIII, MIPE4.0, CellTiter-Glo, qHTS, dose response (AID 1347061; cut-off not given, nearly all actives have AC50 up to about 37 µM;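 further: cells exposed to compound for 48 hours before readout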); conditions: CellTiter-Glo ATP luminescence
[3] = viability loss in pontine glioma line – cell-based, SU-DIPG-XIII, MIPE5.0, CellTiter-Glo, qHTS, dose response (AID 1347064; cut-off not given, nearly all actives have AC50 up to about 23 µM;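 on AC50: cells exposed to compound for 48 hours before the viability read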); conditions: CellTiter-Glo ATP luminescence
[4] = growth inhibition of DIPG cells – cell-based, MIPE4.0 library, CellTiter-Glo luminescence, qHTS (AID 1347066; cut-off not given, nearly all actives have AC50 up to about 30 µM;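 further: cells exposed to compound for 48 hours before readout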); conditions: SU-DIPG-VI viability, CellTiter-Glo ATP luminescence
[5] = JHH-DIPG-1 glioma cell viability, MIPE5.0 library, CellTiter-Glo luminescence, qHTS (AID 1347067; cut-off not given, nearly all actives have AC50 up to about 26 µM;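 further: cells exposed to compound for 48 hours before readout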); conditions: JHH-DIPG-1 glioma viability, CellTiter-Glo ATP luminescence
[6] = viability loss with induced miR-34 in A549 – imaging, A549 dox-inducible miR-34, nuclei and caspase counts, primary screen (AID 1347080;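 active means compounds whose cell count with miR-34 switched on is under 0.7 times the count with it off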); conditions: A549 miR-34 inducible, Hoechst nuclei count, 48 h
[7] = viability loss in pontine glioma line – cell-based, SU-DIPG-IV, MIPE4.0, CellTiter-Glo, qHTS, dose response (AID 1347063; cut-off not given, nearly all actives have AC50 up to about 30 µM;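 further: compound exposure lasted 48 hours before the viability readout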); conditions: CellTiter-Glo ATP luminescence
[8] = viability loss in pontine glioma line – cell-based, SU-DIPG-XXV, MIPE5.0, CellTiter-Glo, qHTS, dose response (AID 1347065; cut-off not given, nearly all actives have AC50 up to about 26 µM;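 further: cells exposed to compound for 48 hours before ATP readout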); conditions: CellTiter-Glo ATP luminescence
[9] = growth inhibition of DIPG cells – cell-based, MIPE5.0 library, qHTS (AID 1347068; cut-off not given, nearly all actives have IC50 up to about 30 µM;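 on IC50: cells exposed to compound for 48 hours before viability readout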); conditions: SU-DIPG-XXV viability
[10] = compounds altering HSF1 focus formation in cells – imaging, Selleck Cancer Library (AID 1347162; in the data active means plate-normalised HSF1 focus index below about 0.46); conditions: human cells, HSF1 nuclear foci imaging, at 10 µM; SSMD: measured here: HSF1 foci SSMD mean; cell count: measured here: cell number; plate-normalised HSF1 focus index: stronger effect = lower value
[11] = MELAS cybrid and Rieske KO viability enhancers – cell-based, MELAS cybrids, Rieske KO mouse fibroblasts, CellTiter-Glo, primary screen (AID 1508586;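 active means mean z-score across replicates of 1.96 or higher in either the MELAS or the Rieske mutant cell line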;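 further: z relative to plate mean and SD of compound and empty wells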); conditions: low glucose
[12] = drug combination growth inhibition, ovarian cancer – cell-based, oncology-focused library, rucaparib conditional, profiling panel (AID 1508598); conditions: patient-derived ovarian cancer cells, CellTiter-Glo viability, 144 h, stronger effect = lower value
[13] = stronger effect = lower value, cell number ratio, induced over uninduced
[14] = measured here: relative caspase fold change +Dox/-Dox
[15] = measured here: total cells with miR-34 induction, stronger effect = lower value
[16] = measured here: total cells without miR-34 induction
[17] = MELAS cybrid survival, CellTiter-Glo 48 h, stronger effect = higher value
[18] = Rieske KO mouse fibroblast survival, CellTiter-Glo 72 h

C/C=C/C/C=C/CCC(=O)[C@H]1O[C@H]1C(N)=O
inactive: outcome [2] | outcome [4] | fold change [6, 13] 0.809 and 1.05
2.34 and 1.07: fold change [6, 14]
532 and 6420: cell count [6, 15]
active: AC50 [1] 20.9 µM | AC50 [3] 20.9 µM | AC50 [5] 23.5 µM
658 and 6130: cell count [6, 16]

CCc1cc(-c2n[nH]c(C)c2-c2ccc3c(c2)OCCO3)c(O)cc1O
inactive: plate-normalised HSF1 focus index [10] 1.07
5920: cell count [10]
active: AC50 [1] 18.6 µM | AC50 [2] 7.43 µM | AC50 [7] 2.64 µM | AC50 [8] 16.6 µM | AC50 [5] 20.9 µM | IC50 [9] 20.9 µM
1.15: SSMD [10]

CC1=C(C(=O)Nc2cc3cn[nH]c3cc2F)C(c2ccc(C(F)(F)F)cc2)CC(=O)N1 (centres undefined)
5210: cell count [6, 15]
inactive: outcome [1] | outcome [2] | outcome [7] | outcome [3] | outcome [5] | outcome [9] | fold change [6, 13] 1.03 | z-score [11, 17] -0.364
5040: cell count [6, 16]
0.0194: z-score [11, 18]
0.78: fold change [6, 14]

CN[C@@H](C)C(=O)N[C@H]1CN(C(=O)CC(C)C)CC[C@H]2CC[C@@H](C(=O)NC(c3ccccc3)c3ccccc3)N2C1=O
7260: cell count [10]
2.71: SSMD [10]
inactive: outcome [1] | outcome [2] | outcome [8] | outcome [4] | outcome [5] | outcome [9] | plate-normalised HSF1 focus index [10] 1.1

O=S(=O)(O)CCSSCCS(=O)(=O)O
9460 and 8440: cell count [6, 16]
0.587: z-score [11, 18]
8910 and 7810: cell count [6, 15]
inactive: outcome [1] | outcome [2] | outcome [3] | outcome [8] | outcome [4] | outcome [5] | outcome [9] | fold change [6, 13] 0.942 and 0.926 | z-score [11, 17] -0.449 | viability ([12]; at 0.000305 µM, OCI-C5x cells, without rucaparib) 108% | viability ([12]; at 0.000305 µM, OCI-P5x cells, with rucaparib 20 µM, 100% = cells with rucaparib alone) 105% | viability ([12]; at 0.000305 µM, OCI-P5x cells, without rucaparib) 108% | viability ([12]; at 0.00122 µM, OCI-C5x cells, with rucaparib 10 µM, 100% = cells with rucaparib alone) 106% | viability ([12]; at 0.00122 µM, OCI-C5x cells, without rucaparib) 106% | viability ([12]; at 0.00122 µM, OCI-P5x cells, with rucaparib 20 µM, 100% = cells with rucaparib alone) 105% | viability ([12]; at 0.00122 µM, OCI-P5x cells, without rucaparib) 103% | viability ([12]; at 0.00488 µM, OCI-C5x cells, with rucaparib 10 µM, 100% = cells with rucaparib alone) 102% | viability ([12]; at 0.00488 µM, OCI-C5x cells, without rucaparib) 103% | viability ([12]; at 0.00488 µM, OCI-P5x cells, with rucaparib 20 µM, 100% = cells with rucaparib alone) 101% | viability ([12]; at 0.00488 µM, OCI-P5x cells, without rucaparib) 100% | viability ([12]; at 0.0195 µM, OCI-C5x cells, with rucaparib 10 µM, 100% = cells with rucaparib alone) 100% | viability ([12]; at 0.0195 µM, OCI-C5x cells, without rucaparib) 107% | viability ([12]; at 0.0195 µM, OCI-P5x cells, with rucaparib 20 µM, 100% = cells with rucaparib alone) 105% | viability ([12]; at 0.0195 µM, OCI-P5x cells, without rucaparib) 104% | viability ([12]; at 0.0781 µM, OCI-C5x cells, with rucaparib 10 µM, 100% = cells with rucaparib alone) 100% | viability ([12]; at 0.0781 µM, OCI-C5x cells, without rucaparib) 104% | viability ([12]; at 0.313 µM, OCI-C5x cells, with rucaparib 10 µM, 100% = cells with rucaparib alone) 100% | viability ([12]; at 0.313 µM, OCI-C5x cells, without rucaparib) 105% | viability ([12]; at 0.313 µM, OCI-P5x cells, with rucaparib 20 µM, 100% = cells with rucaparib alone) 101% | viability ([12]; at 1.25 µM, OCI-C5x cells, with rucaparib 10 µM, 100% = cells with rucaparib alone) 127% | viability ([12]; at 1.25 µM, OCI-C5x cells, without rucaparib) 101% | viability ([12]; at 5 µM, OCI-C5x cells, with rucaparib 10 µM, 100% = cells with rucaparib alone) 116% | viability ([12]; at 5 µM, OCI-C5x cells, without rucaparib) 101%
0.692 and 0.976: fold change [6, 14]
active: viability ([12]; at 0.000305 µM, OCI-C5x cells, with rucaparib 10 µM, 100% = cells with rucaparib alone) 98.2% | viability ([12]; at 0.0781 µM, OCI-P5x cells, with rucaparib 20 µM, 100% = cells with rucaparib alone) 98.4% | viability ([12]; at 0.0781 µM, OCI-P5x cells, without rucaparib) 98.9% | viability ([12]; at 0.313 µM, OCI-P5x cells, without rucaparib) 97.9% | viability ([12]; at 1.25 µM, OCI-P5x cells, with rucaparib 20 µM, 100% = cells with rucaparib alone) 94.1% | viability ([12]; at 1.25 µM, OCI-P5x cells, without rucaparib) 89.9% | viability ([12]; at 5 µM, OCI-P5x cells, with rucaparib 20 µM, 100% = cells with rucaparib alone) 90.1% | viability ([12]; at 5 µM, OCI-P5x cells, without rucaparib) 88.4%
